Compounds with a hit are over-represented: about 10% of the library has one in this group of screens.
GPT2 inhibitor: GPT2 alanine aminotransferase inhibition; Recombinant GPT2, coupled pyruvate oxidase/HRP Amplex Red fluorescence; Potency, µM (titrated, usually from 57.7 µM), inactives show at the top dose activity change, negative = inhibition, usual class: inhibitors; 0.25% of 100,000 active; note: % is set by controls: 0 for no effect and ±100 for the full control effect; nearly all actives have a fitted effect of over 60% in size
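GPT2 10ng/uL, a-KG 250uM, L-Ala 2mM, HEPES pH7.5 + 0.0001% Tween; 30 min RT. Then Amplex mix (PO/HRP/ThPP), 30 min RT dark, fluorescence. AOA 50uM used as positive control.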
3T3 cytotox: NIH 3T3 cell cytotoxicity; NIH 3T3 viability, CellTiter-Glo ATP luminescence, 48-72 h; Potency, µM (highest dose often 96.7 µM), without a hit: at the highest dose activity change, negative = cytotoxicity, actives largely listed as inhibitors; 4.3% of 94,000 active; AID 1345082; note: % is set by controls: 0 for no effect and ±100 for the full control effect; nearly all actives have a fitted effect of over 55% in size
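Cytotoxicity was measured by CellTiter-Glo ATP luminescence after 48 or 72 h compound exposure at 37 °C. Mouse NIH 3T3 fibroblasts were seeded at 400 cells/well and dosed by 23 nL pin transfer.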
HEK cytotox: HEK 293 cell cytotoxicity | HEK 293 viability, ATP luminescence (CellTiter-Glo), 48-72 h | Potency, µM (series often up to 115 µM), for inactives: top-dose activity change, negative = cytotoxicity, hits mostly inhibitors | 6.6% of 94,000 active | AID 1345083; note: % is set by controls: 0 for no effect and ±100 for the full control effect; nearly all actives have a fitted effect of over 60% in size
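Luminescence from cellular ATP, measured with CellTiter-Glo, indicates HEK 293 viability. Cells plated at 250 cells/well are treated with compound for 48 or 72 hr at 37 degree Celsius before reagent addition.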
FLuc inh-1: Photinus pyralis luciferase inhibition | purified P. pyralis luciferase, luminescence, biochemical | Potency, µM (doses to about 115 µM), usual class: inhibitors | 2.5% of 76,000 active; note: % is set by controls: 0 for no effect and ±100 for the full control effect; nearly all actives have a fitted effect of over 65% in size
Target sequence (P08659 whole entry, looked up): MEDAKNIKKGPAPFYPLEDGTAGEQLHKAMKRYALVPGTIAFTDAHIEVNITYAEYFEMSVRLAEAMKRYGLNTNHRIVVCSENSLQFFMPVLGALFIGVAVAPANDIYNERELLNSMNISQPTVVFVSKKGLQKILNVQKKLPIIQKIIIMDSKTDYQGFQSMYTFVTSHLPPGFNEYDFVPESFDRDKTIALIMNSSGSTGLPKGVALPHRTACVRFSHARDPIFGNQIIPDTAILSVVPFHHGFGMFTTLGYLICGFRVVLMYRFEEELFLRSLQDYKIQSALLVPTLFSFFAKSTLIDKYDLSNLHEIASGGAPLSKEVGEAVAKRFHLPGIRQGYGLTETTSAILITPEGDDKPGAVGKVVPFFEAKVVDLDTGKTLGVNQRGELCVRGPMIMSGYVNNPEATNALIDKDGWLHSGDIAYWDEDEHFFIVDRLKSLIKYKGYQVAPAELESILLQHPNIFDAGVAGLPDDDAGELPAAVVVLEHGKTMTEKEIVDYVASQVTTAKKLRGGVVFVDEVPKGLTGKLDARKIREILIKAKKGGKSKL
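Biochemical qHTS: compound (6-point titration) added to 10uM D-luciferin plus 10uM ATP in Tris acetate pH 7.5 buffer with Mg, Tween-20 and BSA, then purified enzyme at 10nM; light output imaged.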
hNpr1 antagonist: blocks ANP-stimulated signaling of human Npr1 receptor | HEK293 hNpr1 GloSensor cGMP, ANP-stimulated luminescence | AID 1347048 | 1.6% of 76,000 active | Potency, µM (titrated, usually from 46.3 µM), for the others: top-dose activity change, negative = inhibition, actives largely listed as inhibitors | P16066; calls by dose curve; note: % is set by controls: 0 for no effect and ±100 for the full control effect; nearly all actives have a fitted effect of over 60% in size
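Compound pre-incubated 30 min at room temperature on GloSensor-loaded HEK293 cells stably carrying hNpr1 and the pGS-40F cGMP biosensor. Stimulation uses hNppA at 0.1 nM final; luminescence is taken at baseline and 20 min post-agonist.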
FLuc SDR no ATP: stabilizes firefly luciferase without ATP; shares compounds with FLuc inh-1; Purified FLuc-C-HiBiT, Nano-Glo HiBiT luminescence, no ATP; Potency, µM (highest dose often 32.7 µM), inactives show at the top dose activation (signal gain), actives largely listed as activators; 7.8% of 1,300 active; AID 1963318; note: nearly all actives have a fitted effect of over 55% in size
FLuc SDR ATP: stabilizes firefly luciferase with ATP present; shares compounds with FLuc inh-1; purified FLuc-C-HiBiT + ATP, HiBiT complementation luminescence; Potency, µM (highest dose often 32.7 µM), for inactives: at the highest dose activation (gain of signal), actives largely listed as activators; 8.7% of 1,300 active; AID 1963319;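 note: signal reports ligand binding via conformational change of the enzyme rather than luciferase catalysis; % of control where 0% means no effect; nearly all actives have a fitted effect of over 55% in size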
FLuc inh-2: inhibitors of firefly luciferase enzymatic activity. shares compounds with FLuc inh-1. purified FLuc-C-HiBiT enzyme, luciferin luminescence. Potency, µM (top dose mostly 32.7 µM), for the others: top-dose activity change, negative = inhibition, most hits filed as inhibitors. 42% of 1,300 active. AID 1963320; note: % is set by controls: 0 for no effect and ±100 for the full control effect; nearly all actives have a fitted effect of over 70% in size
* marks the source's active call; other numbers are inactive results; i = inactive; ? = inconclusive; / = no result shown; [ ] = another dose, or the depositor's remark. Unless noted, calls come from the whole dose curve; as a rule, active = well fitted curve in the direction sought with a large enough effect; inconclusive = small, poorly fitted or top-dose-only effect, or another doubt; inactive = no such curve, though single readings can be large; an effect the other way counts as inactive or inconclusive. Potency is the fitted concentration of half-maximal effect.

SMILES	GPT2 inhibitor	3T3 cytotox	HEK cytotox	FLuc inh-1	hNpr1 antagonist	FLuc SDR no ATP	FLuc SDR ATP	FLuc inh-2
CC(C)Oc1cccc(-c2cccc(COc3cnc4c(ccn4CC(=O)O)c3)c2)c1	-15%[88.5 µM]	-23%[138 µM]	?	11µM*	4%[70.6 µM]	7%[49.3 µM]	5%[49.3 µM]	18µM*
C[C@H](C(=O)N(C)CCC#N)C1CC[C@@]2(C)Cc3sc(NC(=O)c4cccn4C)nc3[C@@H](C)[C@@H]2[C@H]1O (stereo partly specified)	-18%	?	?	5µM*	?	30%	?	7µM*
Cc1cc(=O)n(CC(=O)Nc2ccc(Br)cc2)c(N(C)Cc2ccccc2)n1	-12%	?	?	i	?	/	/	/
CCN1C(=O)C2CC3(CCN(C(=O)NCCCOC)CC3)CN2C1=O (stereo unspecified)	-3%	-6%	-19%	i	2%	/	/	/
Cn1nc(-c2ccc3c(c2)OCCO3)nc1N1CCCCC1	i	?	-4%	4µM*	?	?	?	9.9µM*
COCCN1Cc2ccc(Nc3ccc(OC)cc3)nc2C(C)(C(=O)NC(C)C)C1 (stereo unspecified)	i	?	?	i	6%[70.6 µM]	/	/	/
O=C(C1CCCC1)N1CCC(Oc2cnc3c(ccn3-c3cncnc3)c2)CC1	0%[88.5 µM]	?	?	i	1%[70.6 µM]	/	/	/
Cc1ccc2nc(-c3ccc(NC(=O)COc4ccc(Cl)c(C)c4)cc3)sc2c1	/	/	/	/	/	16%	10%	-11%
Cc1ccc(OCC(=O)Nc2cccc(C(=O)OCc3cc(=O)n4nc(C)sc4n3)c2)cc1	/	/	/	/	/	20%	?	?
COc1cccc(C(=O)N2CCCN(c3ccc4nnc(C)n4n3)CC2)c1	/	1%	i	/	/	/	/	/
Clc1ccc(-c2nc(-c3ccccn3)no2)cc1Cl	/	/	/	/	/	?	?	5.6µM*
CCN1C[C@H]2COc3cc(OC)ccc3[C@H]2N(C(=O)c2ccccc2OC)CCC1=O	/	?	-15%	/	/	/	/	/
CC1=C[C@@H](CNC(=O)c2ccncc2)[C@H](C(C)C)C[C@H]1CC(=O)N1CCOCC1	-8%[88.5 µM]	-2%[138 µM]	-11%[172 µM]	13µM*	?	10%[49.3 µM]	14%[49.3 µM]	-13%[49.3 µM]
COc1ccc(C(=O)NCCn2cccc2-c2nc(-c3ccccc3)no2)cc1	i	-3%	-24%	2.5µM*	?	?	?	2.8µM*
CN1c2cc(C(=O)N3CCN(c4ccccc4)CC3)ccc2C(=O)N2CCCCC21 (stereo unspecified)	i	-9%	?	i	0%	/	/	/
CCCNC(=O)c1cccc2c1CCN2C(=O)Nc1cccc(C)c1	-5%	5%	?	5µM*	-23%	?	3.5µM*	2.5µM*
C=Cc1ccc(-c2nc3ccc(OC)cc3s2)cc1	/	/	/	/	/	12µM*	?	0.44µM*
Nc1nc2c([nH]c(=O)n2C2CC(O)C(CO)O2)c(=O)[nH]1 (stereo unspecified)	/	/	/	/	/	13%	11%	6%
Cc1ccc(NC(=O)c2cc(NC(=O)C3CC3)cc3nc(C)ccc23)cc1	1%	?	?	i	4%	/	/	/
C#CCNC(=O)c1nc(-c2ccc(Cl)cc2Cl)c2ccccn12	-12%	?	?	/	/	/	/	/
COc1ccccc1-c1nc(-c2cccc(C(=O)O)c2)no1	/	/	/	/	/	8.8µM*	0.007µM*	0.0062µM*
COCCN1CCOc2nc(-c3cccc(N(C)C)c3)ncc2C1=O	/	/	/	/	/	28%[49.3 µM]	?	?
COc1ccc(C(=O)N2CCC(c3n[nH]c(=O)n3-c3ccc(C)cc3)CC2)cc1OC	-13%	?	33%	i	0%	/	/	/
O=C(c1ccccn1)N1CCN(c2ccc3nnc(-c4ccccc4)n3n2)CC1	/	?	-28%	/	/	/	/	/
COc1cccc(Nc2ncc(-c3ccc(OC)nc3)c3c2OCC3)c1	4%[88.5 µM]	?	?	5.6µM*	-29%[70.6 µM]	14%[49.3 µM]	10%[49.3 µM]	?
SMILES	GPT2 inhibitor	3T3 cytotox	HEK cytotox	FLuc inh-1	hNpr1 antagonist	FLuc SDR no ATP	FLuc SDR ATP	FLuc inh-2
Cc1ccc(C2=CC(c3ccccc3C)n3c(nc4ccccc43)N2)cc1 (stereo unspecified)	/	/	/	/	/	?	?	4.4µM*
CCCCN(C)S(=O)(=O)c1ccc(C(=O)Nc2ccc(-c3nc4ccc(C)cc4s3)cc2)cc1	/	/	/	/	/	16%	12%	-15%
O=C1CCN(C2CCCC2)CCCC(c2nc(-c3cccnc3)no2)CCN1 (stereo unspecified)	-10%	-2%	i	i	2%	/	/	/
CCc1nn2c(-c3ccco3)ccnc2c1-c1ccc(F)cc1	/	/	/	/	/	15%	10%	?
COCCn1c(=O)c(C(=O)NCCc2ccc(F)cc2)nc2cccnc21	i	-17%	0%	/	/	/	/	/
C[C@H](C(=O)NCCN1CCOCC1)C1CC[C@@]2(C)Cc3sc(-c4ccccc4)nc3[C@@H](C)[C@@H]2[C@H]1O (stereo partly specified)	2%	?	?	11µM*	?	2.2µM*	?	0.99µM*
COc1ccc(CCC(C)=O)cc1	i	/	/	/	/	/	/	/
Cc1ccc(-n2ncc3c(NC4CCCCC4)ncnc32)cc1Cl	/	/	/	/	/	33%	?	2.8µM*
CCOc1ccc(NC(=O)Nc2cccc(C(=O)O)c2)cc1	/	/	/	/	/	4.4µM*	0.007µM*	0.0088µM*
Cc1ccc(C2Cn3cnc(C(=O)N4CCC(C(=O)NCc5ccco5)CC4)c3CO2)cc1 (stereo unspecified)	i	i	3%	14µM*	-3%	13%	?	?
CCOc1ccccc1NC(=O)N1CCC(N2CC3CC(C2)[C@H]2CCCC(=O)N2C3)CC1 (stereo partly specified)	2%	-4%	5%	i	2%	/	/	/
CC(C)Oc1ccc(CN2CCC3(CCNCC3)C2)cc1	?	?	?	i	-12%	/	/	/
CC(=O)NC1(C)CCN(Cc2cccc(-c3ccc4ccccc4c3)c2)C1 (stereo unspecified)	0%[88.5 µM]	28µM*	35µM*	1.8µM*	?	12%[49.3 µM]	?	11µM*
CCOC(=O)C1CCCN(C(=O)c2cn3cc(-c4cccc(C(F)(F)F)c4)sc3n2)C1 (stereo unspecified)	i	-31%	-16%	/	/	/	/	/
O=C(Nc1ccccc1)N[C@H]1CO[C@H]2[C@@H]1OC[C@@H]2n1cc(CC2CCCCC2)nn1	i	?	-32%[172 µM]	i	0%[70.6 µM]	/	/	/
O=C(Nc1ccccc1)c1nc2c(o1)CCN(CC1CC1)CC2	-1%[88.5 µM]	-17%[138 µM]	?	2.2µM*	-26%[70.6 µM]	19%[49.3 µM]	20%[49.3 µM]	?

Source: PubChem
